Compound activity as filed in PubChem BioAssay.
HP1b binding inh = HTS for Inhibitors of HP1-beta Chromodomain Interactions with Methylated Histone Tails. AlphaScreen HP1-beta / biotin-H3K9me3 peptide binding. Chromobox protein homolog 1 (Homo sapiens), P83916. Potency, µM (doses to about 114 µM), without a hit: at the highest dose activity change, negative = inhibition, hits mostly inhibitors. actives 0.56% (n = 390,000). AID 540317, 2011; note: nearly all actives have a fitted effect of over 70% in size
Target sequence (P83916 whole entry, looked up): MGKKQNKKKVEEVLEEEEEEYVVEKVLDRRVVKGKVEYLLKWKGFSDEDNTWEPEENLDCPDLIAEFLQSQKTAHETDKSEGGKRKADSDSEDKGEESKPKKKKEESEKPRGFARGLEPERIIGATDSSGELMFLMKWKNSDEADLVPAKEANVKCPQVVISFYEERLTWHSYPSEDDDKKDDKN
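Compound inhibition of the preformed complex between 50 nM HP1-beta and 50 nM biotinylated H3K9me3 peptide was read by AlphaScreen. Buffer was PBS pH 7.4 with 0.01% Tween-20. Incubations ran 30 min at room temperature, with 10 ug/mL donor/acceptor beads.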
G9a block = qHTS Assay for Inhibitors of Histone Lysine Methyltransferase G9a; Histone-lysine N-methyltransferase EHMT2 (Homo sapiens), Q96KQ7; G9a H3K9 monomethylation, AlphaScreen, 2 h; Potency, µM (highest dose often 102 µM), for the others: at the top dose activity, negative = inhibition, actives largely listed as inhibitors; actives 8.8% (n = 350,000); note: % is set by controls: 0 for no effect and ±100 for the full control effect; nearly all actives have a fitted effect of over 75% in size
Target sequence (Q96KQ7 913-1193 limits assumed): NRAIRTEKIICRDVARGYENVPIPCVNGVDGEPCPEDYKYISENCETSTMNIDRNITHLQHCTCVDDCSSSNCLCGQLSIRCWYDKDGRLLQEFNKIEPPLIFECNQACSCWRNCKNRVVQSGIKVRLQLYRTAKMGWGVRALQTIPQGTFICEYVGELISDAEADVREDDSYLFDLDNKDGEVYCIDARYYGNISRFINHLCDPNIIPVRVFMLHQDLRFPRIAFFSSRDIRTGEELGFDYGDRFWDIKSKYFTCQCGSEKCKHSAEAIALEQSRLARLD
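AlphaScreen detection with an anti-monomethyl H3K9 antibody quantified product after a 2 h room-temperature reaction containing 500 nM biotinylated H3K9 peptide, 20 µM SAM and 20 nM enzyme, which had been preincubated 15 min with compound.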
BAZ2B block = qHTS Assay for Inhibitors of BAZ2B | Potency, µM (top dose mostly 114 µM), for the others: at the highest dose activity change, negative = inhibition, usual class: inhibitors | Bromodomain adjacent to zinc finger domain protein 2B (Homo sapiens), Q9UIF8 | actives 4.4% (n = 360,000) | AlphaScreen BAZ2B-H3K14Ac peptide displacement; note: % is set by controls: 0 for no effect and ±100 for the full control effect; nearly all actives have a fitted effect of over 60% in size
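Protein-peptide AlphaScreen: BAZ2B 50 nM, b-H3K14Ac 50 nM, 1x PBS pH 7.4 + 0.01% Tween-20. Preincubation 30 min RT; cpd 30 min RT (top 110 uM); beads 20 min RT, light-protected.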
JMJD2A Tudor inh = qHTS Assay for Inhibitors of JMJD2A-Tudor Domain; actives 4.4% (n = 390,000); AID 504339, 2011; Potency, µM (titrated, usually from 114 µM), without a hit: at the top dose activity change, negative = inhibition, actives largely listed as inhibitors; Lysine-specific demethylase 4A (Homo sapiens), O75164; AlphaScreen JMJD2A-Tudor / H3K4me3 peptide binding; note: % is set by controls: 0 for no effect and ±100 for the full control effect; nearly all actives have a fitted effect of over 50% in size
Sfp PPTase inh = qHTS Assay for Inhibitors of Bacillus subtilis Sfp phosphopantetheinyl transferase (PPTase) | Biochemical Sfp PPTase activity, qHTS | actives 3.5% (n = 310,000) | 4'-phosphopantetheinyl transferase ffp (Bacillus subtilis), Q9F4F7 | Potency, µM, for the others: largest response in the series, negative = inhibition, usual class: inhibitors | AID 1490, 2009;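 note: the enzyme is Sfp with the accession as filed and its product quenches rhodamine fluorescence; 0% = enzyme reaction without inhibitor and -100% = no enzyme wells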
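Reaction rates are the 30-min fluorescence difference (ex 525, em 598 nm) in wells containing 15 nM Sfp, 5 uM rhodamine-CoA and 12.5 uM BHQ-2-YbbR at pH 7.6 with 10 mM MgCl2.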
An asterisk follows results filed as active; ? = inconclusive; nt = no result given; [ ] = another dose, or the depositor's remark. Rows were chosen to be rich in hits. Some 12% of all compounds tested hit in one or more screens of this group. Calls come from the whole dose curve; as a rule, active = well fitted curve in the direction sought with a large enough effect; inconclusive = small, poorly fitted or top-dose-only effect, or another doubt; inactive = no such curve, though single readings can be large; an effect the other way counts as inactive or inconclusive. Potency is the fitted concentration of half-maximal effect.

SMILES	HP1b binding inh	G9a block	BAZ2B block	JMJD2A Tudor inh	Sfp PPTase inh
CCC(C)(Oc1ccc(C2(c3ccc(OC(C)(CC)C(=O)O)cc3)CCCCC2)cc1)C(=O)O (stereo unspecified)	nt	-5%[12.7 µM]	nt	nt	25%
Cc1ccc(C(=O)NCCCNC(=O)c2ccccn2)cc1	25%	17%	-14%	-12%	11%
CC[C@]12c3[nH]c4cc(-c5ccco5)ccc4c3CCN1C(=O)[C@@H](CC(=O)NCCCn1ccnc1)C[C@@H]2C(=O)N1CCN(C(=O)C2CC2)CC1	20%	nt	nt	-29%	nt
COC(=O)c1cnc2ccccc2n1	27%	-6%[59 µM]	13%	-12%	4%
Cc1ccc(OCc2nc3ccccc3n2CC(C)C)cc1	92%	?	40%	9%	nt
NC(=S)Nc1ccc(S(=O)(=O)c2ccc(NC(N)=S)cc2)cc1	-13%	?	-32%	-7%	3%
CCN(CC(=O)Nc1ccc(NC(C)=O)cc1)CC(=O)Nc1cc(C)on1	4%	11%[2.33 µM]	-11%	-17%	nt
COc1ccc(-c2nc3cnc(OC)nc3n(CCC#N)c2=O)cc1	nt	17%[0.501 µM]	nt	nt	22%
CCCCN(C(=O)CSc1nnc(-c2ccc(Cl)cc2)o1)c1c(N)n(CC(C)C)c(=O)[nH]c1=O	6%	1µM*	0%	-12%	nt
COCCCNCCOCCOc1ccc(C)cc1Br	19%	?	?	50µM*	?
Cc1ccccc1-c1nc(CN2CCC(C(=O)NCc3ccc(F)cc3)CC2)c(C)o1	19%	-35%[59 µM]	?	-29%	nt
C=CCOc1cccc(C2/C(=C(/O)c3ccccc3)C(=O)C(=O)N2CCN2CCOCC2)c1 (stereo unspecified)	12%	?	?	79µM*	13%
COC(=O)c1ccc(NC(=S)NC(=O)C2CCC2)cc1	47%	79µM*	-6%	-6%	-4%
CCCN1CNc2c(c(=O)[nH]c(=O)n2CCc2ccc(OC)c(OC)c2)C1	20%	nt	nt	-12%	nt
CN(C(=O)CSc1nnc(-c2ccc([N+](=O)[O-])cc2)o1)c1ccccc1	10%	-15%[59 µM]	-32%	-23%	nt
COc1ccc(C)cc1NC1(c2ccccc2)C(=O)c2ccccc2C1=O	?	13µM*	?	28µM*	nt
Cn1nc(C(F)(F)F)c(C#N)c1N1CCN(c2ccccn2)CC1	-3%	9%	1%	50µM*	-9%
Cc1ccc(-n2nc3c(c2NC(=O)c2ccc(Br)o2)CSC3)c(C)c1	18%	40µM*	-8%	-13%	?
O=C(COC(=O)c1ccccc1Oc1ccccc1)NCc1ccco1	?	45µM*	28µM*	56µM*	?
Cc1ccc(-n2ncc3c2CC(C)(C)CC3NC(=O)CCN2CCCCC2=O)cc1 (stereo unspecified)	3%	nt	-4%	-1%	7%
COc1ccc(-c2cc(=O)oc3cc(OC(C)C(=O)NC(Cc4c[nH]c5ccc(O)cc45)C(=O)O)ccc23)cc1 (stereo unspecified)	0%	50µM*	50µM*	-27%	-4%
COc1ccc(CNc2ccc(C)cc2)cc1Br	?	?	50µM*	-36%[57.1 µM]	-14%
CC(C)(C)c1ccc(OCCCN2CCCC2)cc1	?	0%	?	22µM*	-13%
Cc1c(Cl)cccc1NC(=O)CCCn1nc(C)c2sc3ccccc3c2c1=O	43%	?	4%	-35%	nt
CCCN1C(=O)c2ccccc2NC1c1cc(OC)c(OC)c(OC)c1 (stereo unspecified)	32%	-5%[59 µM]	2%	0%	2%
SMILES	HP1b binding inh	G9a block	BAZ2B block	JMJD2A Tudor inh	Sfp PPTase inh
COc1cccc(CN2CC(C(=O)NCCn3ccc(C)n3)CCC2=O)c1 (stereo unspecified)	14%	20%	-10%	-15%	17%
COc1ccc(NC(=O)CCN2CCN(CCO)CC2)c(OC)c1	-2%	-49%[59 µM]	-19%	-15%	nt
c1ccc(COc2ccc(OCCN3CCCC3)cc2)cc1	1%	?	-12%	?	-5%
Cc1ccc(S(=O)(=O)N2CCN(CC(O)COc3ccccc3)CC2)cc1 (stereo unspecified)	-3%	16%	3%	-5%	0%
Cc1ccccc1C(=O)OC1OC(=O)C(Cl)=C1Nc1ccc(C(=O)O)cc1 (stereo unspecified)	?	?	1%	14µM*	-11%
Cc1ccc(/C=c2/sc3n(c2=O)CCCN=3)o1	26%	8.9µM*	-7%	-13%	20µM*
Cc1ccc(-n2c(C)nc3oc4ccccc4c(=O)c3c2=O)cc1	-25%	56µM*	45µM*	50µM*	7%
CCOC(=O)c1oc2ccccc2c1CN1CCN(c2ccccc2)CC1	-17%	?	56µM*	79µM*	-19%
CC(C)(CO)NCc1ccc(Br)cc1	3%	-23%	-36%	7.9µM*	-9%
CN(C)c1ccc(C(CNS(=O)(=O)c2ccc(Br)cc2)N2CCOCC2)cc1 (stereo unspecified)	?	?	45µM*	?	nt
CCOC(=O)N1CCN(C(=O)CSc2nc(-c3cccc(C)c3)ns2)CC1	-5%	32µM*	-5%	32µM*	35µM*
CCc1ccc2c(c1)N(C[C@H](C)CN(C)C)c1ccccc1S2	nt	18µM*	nt	nt	-10%
COc1ccc(-c2nc(CN3CCN(C(=O)c4ccco4)CC3)c(C)o2)cc1OC	19%	56µM*	14%[57.1 µM]	-19%	6%
CC(=O)c1nc2ccccc2n1S(=O)(=O)c1ccc(C)cc1	18%	?	?	-9%	3%
O=c1[nH]cnc(O)c1C(c1ccc2c(c1)OCO2)c1c(O)nc[nH]c1=O	16%	50µM*	-18%	-18%	4%
O=C(Cn1ncc2c(=O)oc3ccccc3c21)N1CCN(c2ccc(Cl)cc2)CC1	25%	-18%[59 µM]	nt	-12%	nt
CC(=O)OC1CC2C(C)(C)C(O)CCC2(C)C2CC[C@]3(C)C(=CC(=O)OC3c3ccoc3)C12C (stereo partly specified)	nt	-9%[2.33 µM]	nt	nt	-5%
